In the supplement of paper PMC11219838:

System: Caenorhabditis elegans L1 (N2)
Assay: survival and reproduction score of C. elegans L1 (0: 0-10 living worms, 1: 11-20, 2: 21-50, 3: >50, 4: overgrown) (score 0-4); higher = more worms, less nematicidal, active = 1 or less; extreme values may be limits of the assay
Conditions: 60 µM; 6 days; temperature: 20 °C
Description: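 DODA library (846 commercial 1,3,4- and 1,2,4-oxadiazole compounds plus commercial nematicide controls) screened at a single dose of 60 µM (0.6% DMSO) in 96-well plates, two biological replicates. Read-outs: C. elegans N2 L1 survival/reproduction score at day 6, 20 °C (0: 0-10 worms, 1: 11-20, 2: 21-50, 3: >50, 4: overgrown/starved). C. elegans daf-2 dauer, D. dipsaci and M. hapla J2 mobility at day 5, 20 °C, and P. penetrans mobility at day 5, 20 °C, each relative to DMSO controls. M. hapla egg hatching at day 12, 25 °C, relative to the mean of 8 DMSO wells on the same plate.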

For CCCOc1ccc(-c2ccc(-c3nc(-c4cccnc4)no3)cc2)cc1, which “survival and reproduction score” value is on record?
Its value is 4 (inactive).

Cc1c(C)n(C(=O)CSc2nnc(-c3ccccc3)o2)c2ccccc12 was tested. Which “survival and reproduction score” value did it give?
Its value is 4 (inactive).

How did the “survival and reproduction score” value turn out when Clc1ccc(-c2nnc(SCc3ccccc3)o2)cc1 was run?
Its value is 4 (inactive).

How did the “survival and reproduction score” value turn out when COc1ccc(C)cc1NC(=O)CSc1nnc(-c2ccc(Br)cc2)o1 was run?
Its value is 4 (inactive).

With COc1ccc(-c2noc(-c3ccc(C)cc3)n2)cc1 as the compound, how does the “survival and reproduction score” value read?
The value was 3 (inactive).

CC(C)C(=O)Nc1ccccc1-c1nc(-c2ccccc2)no1 was tested. Which “survival and reproduction score” value did it give?
Its value is 4 (inactive).

With O=C(CSc1nnc(-c2ccccc2Cl)o1)Nc1ccc(F)cc1 as the compound, how does the “survival and reproduction score” value read?
The value was 4 (inactive).

For Cc1cc(C)nc(SCc2nc(-c3ccccc3)no2)n1, which “survival and reproduction score” value is on record?
The value was 4 (inactive).

O=C(Nc1ccc(-c2noc(-c3ccc(Cl)cc3)n2)cc1)c1ccco1 was tested. Which “survival and reproduction score” value did it give?
The value was 0 (active).

Which “survival and reproduction score” value does the source give for Fc1ccccc1-c1nc(-c2ccccc2)no1 here?
The value was 0 (active).

How did the “survival and reproduction score” value turn out when COc1ccc(-c2noc(COc3ccc4c(c3)CCCC4)n2)cc1 was run?
The value was 4 (inactive).

N#Cc1ccc(CSc2nnc(-c3ccco3)o2)cc1 was tested. Which “survival and reproduction score” value did it give?
Its value is 1.5 (inactive).

Cc1ccc(-c2noc(-c3ccc(C)cc3C)n2)cc1 was tested. Which “survival and reproduction score” value did it give?
Its value is 4 (inactive).

Cc1ccc(NC(=O)CSc2nnc(-c3ccc(C(C)(C)C)cc3)o2)c(C)c1 was tested. Which “survival and reproduction score” value did it give?
Its value is 2 (inactive).

For COc1ccc(-c2noc(COc3ccccc3Cl)n2)cc1, which “survival and reproduction score” value is on record?
Its value is 4 (inactive).

CC(C)(Oc1ccc(Cl)cc1)c1nc(-c2ccncc2)no1 was tested. Which “survival and reproduction score” value did it give?
The value was 0.5 (active).

For CCSc1nnc(-c2ccc(Cl)cc2)o1, which “survival and reproduction score” value is on record?
Its value is 0 (active).

For Cc1ccc(-c2noc(COc3ccc(Cl)cc3)n2)cc1, which “survival and reproduction score” value is on record?
The value was 4 (inactive).

For Cc1ccc(C)c(-c2nc(-c3ccc(Cl)cc3)no2)c1, which “survival and reproduction score” value is on record?
The value was 4 (inactive).

How did the “survival and reproduction score” value turn out when COc1ccccc1-c1nc(-c2ccc(Cl)cc2)no1 was run?
Its value is 4 (inactive).

For CCN(CC)C(=O)CSc1nnc(-c2cccc(Cl)c2)o1, which “survival and reproduction score” value is on record?
Its value is 4 (inactive).

Cc1cc(OCc2nc(-c3ccccc3)no2)cc(C)c1Cl was tested. Which “survival and reproduction score” value did it give?
Its value is 4 (inactive).

With CCCCC(=O)Nc1ccccc1-c1nc(-c2cccnc2)no1 as the compound, how does the “survival and reproduction score” value read?
Its value is 4 (inactive).

For Ic1cccc(-c2nc(-c3cccnc3)no2)c1, which “survival and reproduction score” value is on record?
Its value is 4 (inactive).

CCOc1ccccc1-c1nc(-c2ccc(NC(=O)Cc3ccccc3OC)cc2)no1 was tested. Which “survival and reproduction score” value did it give?
Its value is 4 (inactive).

Which “survival and reproduction score” value does the source give for COc1ccc(C(=O)Nc2ccc(-c3nnc(SCc4ccccc4)o3)cc2)cc1 here?
Its value is 4 (inactive).

Clc1cc(Cl)c(OCc2nc(-c3ccncc3)no2)cc1Cl was tested. Which “survival and reproduction score” value did it give?
Its value is 4 (inactive).

Which “survival and reproduction score” value does the source give for CC(C)(C)c1ccc(-c2nnc(SCc3cccc(C#N)c3)o2)cc1 here?
The value was 3.5 (inactive).

With Clc1ccc(SCc2nc(-c3ccccn3)no2)cc1 as the compound, how does the “survival and reproduction score” value read?
Its value is 0.5 (active).

How did the “survival and reproduction score” value turn out when COc1ccc(-c2noc(-c3ccccc3C)n2)cc1 was run?
Its value is 0 (active).

Which “survival and reproduction score” value does the source give for FC(F)(F)c1cccc(-c2noc(-c3cccs3)n2)c1 here?
Its value is 0 (active).

For CC(Oc1ccc(Br)cc1)c1nc(-c2ccncc2)no1 (stereo not given), which “survival and reproduction score” value is on record?
The value was 0 (active).

Which “survival and reproduction score” value does the source give for O=C(Nc1ccccc1-c1nc(-c2cccnc2)no1)c1cccc(Cl)c1 here?
Its value is 4 (inactive).

With COc1cccc(-c2noc(-c3ccc(C)cc3Cl)n2)c1 as the compound, how does the “survival and reproduction score” value read?
Its value is 4 (inactive).

How did the “survival and reproduction score” value turn out when N#Cc1ccccc1CSc1nnc(-c2ccccc2)o1 was run?
The value was 4 (inactive).

Clc1ccc(-c2noc(COc3ccc4c(c3)OCO4)n2)cc1 was tested. Which “survival and reproduction score” value did it give?
The value was 4 (inactive).

How did the “survival and reproduction score” value turn out when CCOc1ccccc1NC(=O)CSc1nnc(-c2ccco2)o1 was run?
The value was 4 (inactive).

Which “survival and reproduction score” value does the source give for COc1ccc(CCC(=O)Nc2ccc(-c3noc(-c4ccc(F)cc4)n3)cc2)cc1 here?
The value was 4 (inactive).

Which “survival and reproduction score” value does the source give for COc1nc(-c2ccc(Cl)cc2)ccc1-c1noc(C)n1 here?
Its value is 4 (inactive).

For O=C(CSc1nnc(-c2ccccc2)o1)Nc1cccc(F)c1, which “survival and reproduction score” value is on record?
Its value is 4 (inactive).
